Source: PubChem BioAssay (NCI)
Compounds without any hit were thinned out: in the full panel of roughly 79,000, 15% have a hit. A number with no mark means an inactive call. Activity calls are given as the source filed them. No stated cut-off is given here; in the data, active means growth inhibition above about 70%; inactive means the rest.

Assays:
[1] = NCI Yeast Anticancer Drug Screen. Data for the rad50 strain (AID 155);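 further: 0% = growth of vehicle-only cultures of the same strain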; settings: S. cerevisiae rad50 strain growth inhibition, stronger effect = higher value
How it was run: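 Growth of the mutant yeast was measured after compound exposure and referenced to vehicle-treated cultures.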

[2] = NCI Yeast Anticancer Drug Screen. Data for the mec2-1 strain (AID 157); settings: S. cerevisiae mec2-1 strain, stronger effect = higher value
How it was run: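 Growth inhibition is read against vehicle-treated controls after compound exposure of the mec2-1 yeast strain, which is defective in DNA damage repair or cell cycle control.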

[3] = NCI Yeast Anticancer Drug Screen. Data for the sgs1 mgt1 strain (AID 161);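 further: 0% = growth of cultures given vehicle only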; settings: S. cerevisiae sgs1 mgt1 strain, stronger effect = higher value
How it was run: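 Percent growth inhibition was derived by comparing compound-exposed mutant yeast with vehicle-exposed cultures. The strain carries alterations in DNA damage repair.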

[4] = NCI Yeast Anticancer Drug Screen. Data for the cln2 rad14 strain (AID 165);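 further: 0% = growth equal to vehicle treated cultures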; settings: S. cerevisiae cln2 rad14 strain, stronger effect = higher value
How it was run: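 Growth inhibition, relative to vehicle-treated controls, is the read-out. The test organism is a yeast strain with defined genetic alterations, cln2 rad14.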

[5] = NCI Yeast Anticancer Drug Screen. Data for the bub3 strain (AID 167); settings: S. cerevisiae bub3 mutant strain, stronger effect = higher value
How it was run: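 Whole-cell yeast assay. The mutant strain was incubated with compounds, and growth inhibition was determined by comparison with vehicle-treated cells.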

[6] = NCI Yeast Anticancer Drug Screen. Data for the mlh1 rad18 strain (AID 175); settings: S. cerevisiae mlh1 rad18 strain growth inhibition, stronger effect = higher value
How it was run: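 Cells of a genetically altered yeast strain, deficient in DNA damage repair, were treated with compound. Their growth was then compared with that of vehicle-treated cultures to give inhibition.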

[7] = at 5.0 µM (retest, dose inferred, filed as 0.5)
[8] = at 50.0 µM (retest, dose inferred, filed as 5.0)

Structure (SMILES)	growth inhibition [1, 7]	growth inhibition [1, 8]	growth inhibition ([1]; at 50.0 µM)	growth inhibition [2, 7]	growth inhibition [2, 8]	growth inhibition ([2]; at 50.0 µM)	growth inhibition [3, 7]	growth inhibition [3, 8]	growth inhibition ([3]; at 50.0 µM)	growth inhibition [4, 7]	growth inhibition [4, 8]	growth inhibition ([4]; at 50.0 µM)	growth inhibition [5, 7]	growth inhibition [5, 8]	growth inhibition ([5]; at 50.0 µM)	growth inhibition [6, 7]	growth inhibition [6, 8]	growth inhibition ([6]; at 50.0 µM)
C=C1CC[C@@H](Br)C(C)(C)[C@]12CCC(C)(O)C(Cl)C2 (some centres not stated)	-3%	34%	91.7% (active)	16%	30%	93.5% (active)	10%	44%	92.2% (active)	31%	44%	90.9% (active)	6%	72% (active)	92% (active)	-25%	41%	91% (active)
CNC(=O)NN(C)C=O	0%	2%	-12.1%	4%	2%	45.5%	2%	1%	-7.95%	-2%	-4%	12.1%	-2%	-5%	-4.35%	-4%	-3%	-4.55%
CC1=NN(C(=O)c2ccncc2)C(=O)C1N=Nc1ccc(C)c([N+](=O)[O-])c1 (configuration not stated)	10%	61%	47.5%	2%	28%	19.4%	29%	94% (active)	88.8% (active)	6%	24%	-14.6%	1%	18%	3.65%	12%	69%	20.4%
CN(C)C(=S)SSSSC(=S)N(C)C	96% (active)	99% (active)	96.9% (active)	98% (active)	99% (active)	96.7% (active)	98% (active)	99% (active)	98.3% (active)	65%	99% (active)	93.3% (active)	96% (active)	99% (active)	96.8% (active)	97% (active)	99% (active)	97% (active)
N#CC(CC(=O)O)C(c1cccc2ccccc12)c1cccc2ccccc12 (configuration not stated)	10%	99% (active)	99.1% (active)	17%	99% (active)	98.5% (active)	4%	98% (active)	98.8% (active)	4%	99% (active)	97.6% (active)	17%	99% (active)	98.5% (active)	17%	99% (active)	99.2% (active)
OC(CCN1CCCCC1)(Cc1ccccc1)c1cccc(Cl)c1 (configuration not stated)	8%	46%	58.1%	4%	40%	26.6%	28%	78% (active)	73.1% (active)	17%	52%	77.8% (active)	15%	62%	50.9%	17%	64%	60.3%
Cn1c(=S)c2[nH]c(=S)[nH]c2n(C)c1=O	85% (active)	91% (active)	97.2% (active)	91% (active)	92% (active)	96.7% (active)	94% (active)	96% (active)	96.7% (active)	78% (active)	47%	80.3% (active)	91% (active)	89% (active)	96.7% (active)	92% (active)	93% (active)	97.2% (active)
CNc1ccc2c(c1)Cc1ccccc1-2	36%	92% (active)	97.3% (active)	3%	64%	91.8% (active)	56%	86% (active)	96.9% (active)	2%	79% (active)	92.8% (active)	-7%	45%	77.2% (active)	26%	92% (active)	97.2% (active)
Cn1c(=O)c2c(ncn2-c2ccncc2)n(C)c1=O	-5%	0%	11.4%	-4%	-5%	-3.9%	-3%	-7%	15.9%	-3%	31%	73.8% (active)	-9%	-8%	-5.35%	-5%	-2%	4.8%
CCS(=O)(=O)/C=C/c1ccncc1	-3%	11%	24.7%	3%	-1%	27.9%	-2%	12%	6.4%	1%	12%	5.85%	-2%	2%	7.9%	11%	11%	20.3%
O=C(c1ccccc1)c1cn(/N=C\c2ccccc2)c(=O)nc1-c1ccccc1	-3%	61%	88.5% (active)	-13%	96% (active)	80.2% (active)	2%	94% (active)	90.9% (active)	11%	95% (active)	87.4% (active)	16%	97% (active)	89% (active)	-1%	95% (active)	84.5% (active)
Oc1[nH]c2ccccc2c1N=NC(=S)N1CCCC1	15%	65%	33.5%	5%	64%	58.6%	7%	42%	54.6%	11%	48%	55%	26%	74% (active)	61.6%	13%	68%	57.8%
CN(C)CC(O)c1cc(-c2ccc(Cl)c(Cl)c2)nc2c(Cl)cc(Cl)cc12 (configuration not stated)	3%	98% (active)	97.8% (active)	-3%	99% (active)	98.5% (active)	-9%	99% (active)	98.5% (active)	-4%	97% (active)	98.2% (active)	0%	75% (active)	98.3% (active)	1%	98% (active)	98% (active)
NNC(=O)C(=O)N/N=C(/CCC(=O)NCCc1ccccc1)CC(=O)c1ccccc1	1%	3%	28.5%	1%	2%	3.05%	-2%	4%	9.1%	-3%	1%	6.15%	0%	0%	-3.3%	-2%	-3%	22.6%
CC(NC(=O)OCc1ccccc1)C(=O)NC(Cc1ccccc1)C(=O)OCc1ccccc1 (configuration not stated)	1%	5%	-17.6%	37%	2%	-5.05%	-2%	-1%	22%	5%	2%	36.6%	-3%	-7%	-4.4%	1%	7%	6.45%
O=C1C(=O)c2ccccc2C=C1Br	50%	99% (active)	99% (active)	91% (active)	99% (active)	99.2% (active)	75% (active)	99% (active)	99.2% (active)	67%	99% (active)	98.2% (active)	93% (active)	99% (active)	98.7% (active)	85% (active)	99% (active)	98.8% (active)
Cc1ccc(CN2CC(=O)N3Cc4ccccc4CN3C(=O)C2)cc1	-1%	-3%	-3.95%	-6%	-15%	6.6%	4%	4%	10.4%	0%	-3%	-8.8%	5%	30%	83.4% (active)	-5%	-2%	-20.2%
OC(C/C=N/Nc1ccccc1)(C(F)(F)Cl)C(F)(F)Cl	-13%	97% (active)	89.2% (active)	-11%	99% (active)	90.9% (active)	-10%	98% (active)	91.7% (active)	2%	98% (active)	89.5% (active)	5%	98% (active)	91.8% (active)	-18%	98% (active)	89.6% (active)
C[N+]1(C)CCN(CCCN2c3ccccc3Sc3ccccc32)CC1	0%	54%	42.1%	8%	22%	14.3%	-222%	66%	66.9%	4%	15%	25.7%	5%	26%	10.9%	-5%	76% (active)	56.9%
